# Bioassay records deposited in PubChem BioAssay by National Center for Advancing Translational Sciences (NCATS).
# This is one part of a sample in which hits are shown more often than they occur.
# SARS PLpro yeast: blocks SARS-CoV papain-like protease in a yeast assay. S. cerevisiae expressing SARS-CoV PLpro, growth rescue. Potency, µM (titrated, usually from 32.9 µM), without a hit: at the top dose activity, positive = growth rescue, hits mostly activators. actives 0.19% (n = 330,000); calls by dose curve; further: potency means the concentration at half of the fitted maximal effect; 0% is about no effect; nearly all actives have a fitted effect of over 55% in size
# TbPYK inhibitor: T. brucei pyruvate kinase inhibition | TbPYK enzyme, Kinase-Glo Plus ATP luminescence, 45 min | Q57TT1 | actives 0.12% (n = 410,000) | Potency, µM (top dose mostly 76.8 µM), inactives show at the top dose activity, negative = inhibition, hits mostly inhibitors | AID 624173; further: potency means the concentration at half of the fitted maximal effect; on the % scale 0 is the no-effect control and ±100 the full control effect; nearly all actives have a fitted effect of over 50% in size
#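 Enzyme and substrate buffer are dispensed first and compound is pin-transferred. ADP at 130 uM final then starts the reaction, which runs 45 min at room temperature. Detection reagent is added for 10 min before luminescence is imaged.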
# LmPK inh: LmPK (Leishmania mexicana) enzyme inhibition; purified LmPK, Kinase-Glo ATP luminescence, 1 h; Potency, µM (doses to about 57.5 µM), for inactives: at the highest dose activity change, negative = inhibition, hits mostly inhibitors; actives 0.37% (n = 290,000); Q27686; AID 1721; further: potency means the concentration at half of the fitted maximal effect; on the % scale 0 is the no-effect control and ±100 the full control effect
# Target sequence (Q27686 whole entry, looked up): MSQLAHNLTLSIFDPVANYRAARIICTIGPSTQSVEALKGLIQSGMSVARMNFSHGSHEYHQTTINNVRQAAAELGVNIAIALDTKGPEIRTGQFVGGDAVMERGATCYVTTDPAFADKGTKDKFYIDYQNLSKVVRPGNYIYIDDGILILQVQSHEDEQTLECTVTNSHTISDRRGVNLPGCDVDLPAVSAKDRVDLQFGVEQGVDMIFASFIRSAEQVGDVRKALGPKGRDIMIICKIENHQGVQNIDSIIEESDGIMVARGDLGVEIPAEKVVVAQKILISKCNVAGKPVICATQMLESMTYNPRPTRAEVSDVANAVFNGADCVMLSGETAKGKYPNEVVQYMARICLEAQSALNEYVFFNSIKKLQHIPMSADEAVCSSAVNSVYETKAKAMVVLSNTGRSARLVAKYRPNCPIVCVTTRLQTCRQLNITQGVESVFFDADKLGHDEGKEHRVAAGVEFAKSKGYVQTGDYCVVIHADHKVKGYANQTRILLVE
#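 In 50 mM imidazole pH 7.2 with 7 mM MgCl2, LmPK (0.1 nM) turned over PEP (0.5 mM) and ADP (0.1 mM) for 1 h at room temperature. Luciferase read-out of ATP.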
# NS1 function inh: influenza NS1 inhibition. Potency, µM (series often up to 46.1 µM), for inactives: top-dose activity, positive = more growth. actives 0.4% (n = 270,000); calls by dose curve; further: potency means the concentration at half of the fitted maximal effect; actives are rising curves; nearly all actives have a fitted effect of over 50% in size
#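 In this qHTS, NS1 from influenza A is expressed in budding yeast, where it slows growth. Cells are switched from glucose to 2% galactose medium (pH 6.0, -URA), treated with compound, and growth recovery is read at OD600.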
# Cycloheximide cs: counter-screen for Shiga toxin inhibitors: cycloheximide protein synthesis inhibition | actives 12% (n = 300,000) | max response, % | cell reporter, cycloheximide protein synthesis inhibition counterscreen | AID 2314; in the data active means max response mostly above about 13%, no sharp cut-off; inactive means mostly below about 14%; further: read at 38.3 µM for the half of the compounds with a filed dose; 0% is about no effect
# Shiga inhibitor: Shiga toxin inhibition; actives 9.2% (n = 290,000); inhibition, % at 38.7 µM; AID 2315; Vero cells, Shiga toxin protein synthesis inhibition reporter; in the data active means inhibition mostly above about 28%, no sharp cut-off; inactive means mostly below about 43%; further: 0% is about no effect
# Numbers without * were called inactive; i = inactive; ? = inconclusive; / = no result given; ! = a repeat was not active; [ ] = dose if it differs, or a comment. Unless noted, the call rests on the fitted dose curve; in most records, active means well fitted curve in the direction sought with a large enough effect; inconclusive means small, poorly fitted or top-dose-only effect, or another doubt; inactive means no such curve, though single readings can be large; an effect the other way counts as inactive or inconclusive.
SMILES,SARS PLpro yeast,TbPYK inhibitor,LmPK inh,NS1 function inh,Cycloheximide cs,Shiga inhibitor
COc1ccc2c(c1OC)C(=O)N1N=C(c3ccc(Cl)cc3)CC21 (centres undefined),-17%,-5%,0%,-17%,13*,8
CCCCCCCCOC(=O)c1ccccc1C(=O)OCCCCCCCC,/,-4%,/,/,/,/
CC1CCC2C(C)C3C(CC4[C@@H]5CC=C6C[C@@H](O)CC[C@]6(C)C5CC[C@]34C)N2C1 (some centres undefined),/,/,/,/,14,-5
Cc1cccc(S(=O)(=O)Nc2cccc(-c3ccc(N4CCCCC4)nn3)c2)c1,/,0%,/,/,59*,73*
O=C(NCC(=O)N1CCN(c2ncccn2)CC1)c1ccccc1OC(F)F,-6%,-1%,/,/,/,/
CCc1ccc(-c2nc3ccc(Br)cc3c(C(=O)O)c2C)s1,1%,2%,-1%,2%,9,-6
Cc1ccc(-n2nc(C)c3nc(CCC(=O)Nc4cccc(F)c4)c(=O)n(C)c32)cc1,/,-3%,/,/,/,/
Cc1nnc(NC(=O)c2ccc3c(c2)OCO3)s1,-1%,4%,-9%,-2%,39*,56*
CC(C)Cc1cc(C(=O)Nc2sc3c(c2C#N)CCCC3)no1,-18%,-8%,2%,-21%,33*,21
CC(C)(C)C#CC(CCc1ccccc1)OS(N)(=O)=O (centres undefined),-3%,/,10%,11%,12*,21
CCn1ccc(C(=O)NC2CCCC2)n1,2%,6%,1%,-1%,2,14
CC(=O)Nc1ccc2c(c1)nc1n2CCN(C2CCCCC2)C1,0%,2%,0%,-2%,29*,47
COc1cc(NC(=O)C2C3CCC(O3)C2C(=O)O)cc(OC)c1 (centres undefined),2%,0%,1%,21%,-1,-6
CCOC(=O)C1CCCN(C(=O)c2cccc(S(=O)(=O)N(Cc3ccccc3)c3ccccc3OC)c2)C1 (centres undefined),-1%,1%,/,/,/,/
Cc1ccc(NC(=O)c2ccc(CN3CCN(C)CC3)cc2)cc1Nc1nccc(-c2cccnc2)n1,/,-7%,/,/,27*!,64
COc1ccc(NC(=O)NCCC2=CCCCC2)cc1,1%,1%,2%,-7%,28*,71*
O=C(c1ccccc1-c1nc(-c2ccc(Cl)cc2)no1)N1CCCC1,3%,7%,8%,-42%,45*,74*
O=C(CSc1ncnc2ccccc12)Nc1cccc(S(=O)(=O)N2CCOCC2)c1,1%,4%,1%,/,6,-6
COc1cccc(-c2nnc(-c3ccc(C(F)(F)F)cc3)o2)c1OC,-5%,-7%,3%,-2%,21*,26
N#Cc1c(/N=C/N2CCOCC2)sc2c1CCCCC2,2%,-1%,-16%,-26%,24,107*
COc1ccc(CC(=O)Nc2nnc(C(C)C)s2)cc1,0%,-6%,4%,-2%,19*,29
C/C(=N\NC(=O)c1cc(Br)ccc1O)c1cccs1,-4%,-3%,-10%,/,37*,126*
C/C(=N/NC(=O)c1cccs1)c1ccc(NC(=O)COc2ccc(Cl)cc2)cc1,17%,0%,0%,3%,36*,79*
O=C(CN1CCC(c2nc3ccccc3s2)CC1)NCc1cccs1,1%,2%,-9%,-8%,26*,33*
COc1ccc(C(=O)NNC(=O)CSc2nnc(C(C)C)n2C)cc1,10%,3%,1%,2%,-5,-9
SMILES,SARS PLpro yeast,TbPYK inhibitor,LmPK inh,NS1 function inh,Cycloheximide cs,Shiga inhibitor
CS(=O)(=O)Nc1ccccc1C(=O)Nc1ccc2c(c1)OCCO2,-3%,-11%,-7%,-9%,15*,46
Cc1[nH]c(/C=C2/C(=O)Nc3ccc(S(=O)(=O)Cc4c(Cl)cccc4Cl)cc32)c(C)c1C(=O)N1CCCC1CN1CCCC1 (centres undefined),/,/,/,/,-12,-22
CC1CCCN(S(=O)(=O)c2ccc3c(c2)CCN3C(=O)CCC(=O)O)C1 (centres undefined),/,-5%,/,/,/,/
Cc1ccccc1C1=CCN(c2ncc(NC(=O)c3ccc(Cl)cc3)cc2C(=O)O)CC1,/,5%,/,/,/,/
COc1ccc(/C=N/Nc2nc(-c3cccnc3)nc3ccccc23)cc1OC,-2%,-4%,?,11%,31*,62*
Cc1nnc(SCc2ccccc2Cl)c2cc3occc3n12,/,-4%,/,/,/,/
Cc1ccccc1C1=NC(C(F)(F)F)(C(F)(F)F)c2c(n(C)c(=O)n(C)c2=O)N1,-4%,-9%,1%,16%,61*,109*
Cc1csc(NC(=O)c2ccc(OCC3CCCO3)cc2)n1 (centres undefined),-3%,-8%,-7%,/,14*,39
COc1cc(CNc2nc3ccccc3[nH]2)cc(OC)c1OC,4%,-1%,-2%,-3%,-2,13
CCCCCc1nnc(NC(=O)C2COc3ccccc3O2)s1 (centres undefined),-2%,-13%,-2%,/,30*,39*
COC(=O)c1ccccc1NC(=O)CSc1nc(C)cc(C)n1,-1%,-6%,-15%,/,-4,-10
Cc1ccc(/C=C/C(=O)Nc2cccc3ncccc23)o1,-3%,?,-15%,-5%,7,-10
NC(=O)c1cc2ccccc2o/c1=N/NC(=O)c1cccs1,-2%,0%,3%,/,40,30
CN(C(=O)CCc1nc2ccccc2s1)c1ccccc1,-17%,2%,0%,-7%,21*,1
COC(=O)C1(CC2CC(c3ccccc3)=NO2)CCN(C(=O)OC(C)(C)C)CC1 (centres undefined),/,5%,/,/,/,/
CC(C)(C)c1cc(NCc2ccccn2)n2ncc(-c3ccccc3)c2n1,-6%,2%,-2%,-51%,51*,97*
O=C(O)c1ccc(/C=N/Nc2ncc(C(F)(F)F)cc2Cl)cc1,0%,3%,5%,-4%,1,10
O=C(c1ccco1)c1cn(Cc2ccccc2Cl)c2ccccc12,-32%,-6%,5%,-27%,42*,71
O=C(Nc1nnc(C(F)(F)F)s1)c1cccnc1,-7%,3%,-4%,-11%,39*,65*
Cc1ccc([N+](=O)[O-])cc1N/C=C/C(=O)c1ccco1,2%,3%,3%,-2%,65*,125*
O=C(OCC1CCCO1)c1ccc2c(c1)N(Cc1c(F)cccc1Cl)C(=O)c1ccccc1S2(=O)=O (centres undefined),/,-1%,/,/,/,/
Cc1ccc(-c2nnc(COC(=O)c3ccco3)o2)cc1,0%,7%,-6%,-26%,38*,60*
COc1cccc(CNC(=O)CCNS(=O)(=O)c2ccc(Br)s2)c1,-2%,-7%,0%,-10%,-2,-2
